{"source": "the supplement of paper PMC10338343", "note": "± gives the standard deviation.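 Note: 1 nM active piRISC with 0.1 nM target library at 33 °C single turnover.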", "data": [{"tested_on": "MILI (PIWIL2) piRISC loaded with L1MC piRNA (26 nt)", "assay": "pre-steady-state target cleavage rate (min^-1); guide: L1MC piRNA 5'p-UAACUAAAUACUAUGCAAGCUGUAGG; MIWI and MILI are mouse PIWI proteins and EfPiwi is from a freshwater sponge; tags in brackets are library labels; higher = faster piRNA-guided slicing of the target", "details": "auxiliary factor: 500 nM mouse GTSF1", "in_short": "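Cleave-'n-Seq measured uncleaved targets by sequencing after a transcribed, DNA-blocked target RNA library […] was mixed with 1 nM active affinity-purified piRISC holding one synthetic guide, with or without 500 nM GTSF1 partner protein, at 33 °C in HEPES–potassium acetate buffer for 0–8 or 0–960 min. Counts were normalised to depth and to weakly complementary targets, three trials were pooled, and k3 was capped at 0.0001 min^-1. A burst-and-steady-state fit gave the pre-steady-state cleavage rate.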", "values": [{"sequence": "UCCUGGUAGAGCUUGCAUAGAAUUUAGUUA", "pre-steady-state target cleavage rate": "0.0311 ± 0.0054"}, {"sequence": "UCCUGGUAGAGCUUGCAUAGUAUUUAGAUA", "pre-steady-state target cleavage rate": "0.14 ± 0.025"}, {"sequence": "UCCUGGAACAGCUUGCAUAGUAUAAUGUAA", "pre-steady-state target cleavage rate": "0.014 ± 0.0065"}, {"sequence": "UCCUGGAUGUCGAAGCAUAGUAUGUAGUUA", "pre-steady-state target cleavage rate": "0.0113 ± 0.0045"}, {"sequence": "UCCUGGUACAGCUUGCAUAGUUUUUAGAAA", "pre-steady-state target cleavage rate": "0.0221 ± 0.011"}, {"sequence": "UCCUCCUACAGCUUGCAUAGAAUAUAGUUA", "pre-steady-state target cleavage rate": "0.0822 ± 0.019"}, {"sequence": "UCCUGGAUGAGCUUGCAUUGUAUUUUGUUA", "pre-steady-state target cleavage rate": "0.0997 ± 0.015"}, {"sequence": "UCCUGGAUCACGAUGCAUAGUAUUUACAAA", "pre-steady-state target cleavage rate": "0.0606 ± 0.015"}, {"sequence": "UCCUGGUACACGAUGCAUAGUAUUUACAAA", "pre-steady-state target cleavage rate": "0.00826 ± 0.0057"}, {"sequence": "UCCUGGAACAGCAAGCAUAGUAUUUUCAAA", "pre-steady-state target cleavage rate": "0.0642 ± 0.018"}, {"sequence": "UCCUGGAUCAGCUUCCAUAGUAAUUAGUUA", "pre-steady-state target cleavage rate": "0.00494 ± 0.004"}, {"sequence": "UCCUGGAUGAGCUUGGAUAGUAUUUAGAUA", "pre-steady-state target cleavage rate": "0.0187 ± 0.0061"}, {"sequence": "UCCUGGAUGUGCUUGCAUAGUUUUAAGUUA", "pre-steady-state target cleavage rate": "0.0104 ± 0.0059"}, {"sequence": "UCCUGGAUGAGCUUGGAUAGUAUUUUGUUA", "pre-steady-state target cleavage rate": "0.141 ± 0.029"}, {"sequence": "UCCUGGUACAGCUUGCAUAGUAUUGUAGUUA", "pre-steady-state target cleavage rate": "0.233 ± 0.055"}, {"sequence": "UCCUGGUACAGCUUGCAUAGUAAUUACUUA", "pre-steady-state target cleavage rate": "0.00729 ± 0.0052"}, {"sequence": "UCCUGGAUGUCCUUGCAUAGUAUAAUGUUA", "pre-steady-state target cleavage rate": "0.0286 ± 0.011"}, {"sequence": "UCCUGCUACACGUUGCAUAGUAUUUACAAA", "pre-steady-state target cleavage rate": "0.0287 ± 0.01"}, {"sequence": "UCCUGGUACAGCUUGCAUAGAAUUUAGUAA", "pre-steady-state target cleavage rate": "0.0567 ± 0.024"}, {"sequence": "UCCUGGAUCAGCUUGCAUAGAAUAUAGUUA", "pre-steady-state target cleavage rate": "0.042 ± 0.012"}, {"sequence": "UCCUGGAUCAGGUUCCAUAGUAUUUAGUUA", "pre-steady-state target cleavage rate": "0.00709 ± 0.004"}, {"sequence": "UCCUGGUACAGCUUGCAUAGUAAUUAGAAA", "pre-steady-state target cleavage rate": "0.0664 ± 0.018"}, {"sequence": "UCCUGGAUGAGCUUGCAUAGUAUUAUGUUA", "pre-steady-state target cleavage rate": "0.172 ± 0.036"}, {"sequence": "UCCUGCUACAGCUUGCAUUCUAUUUACAAA", "pre-steady-state target cleavage rate": "0.0141 ± 0.0062"}, {"sequence": "UCCUGGAUGUGCUUGCAUAGUAUUUUGAAA", "pre-steady-state target cleavage rate": "0.00858 ± 0.0064"}, {"sequence": "UCCUGGAUGUCGUUGCAUAGUAUUUACGUUA", "pre-steady-state target cleavage rate": "0.231 ± 0.064"}, {"sequence": "UCCUGGAUGUGCUUGCAUAGUUAAUAGUUA", "pre-steady-state target cleavage rate": "0.00482 ± 0.0042"}, {"sequence": "UCCUGGAACAGCUUGCAUACUAUUUACUUA", "pre-steady-state target cleavage rate": "0.0611 ± 0.015"}, {"sequence": "UCCUGGAUGUGCUUGCAAAGUAUUUAGAAA", "pre-steady-state target cleavage rate": "0.0118 ± 0.0048"}, {"sequence": "UCCUGGAACUCGUUGCAUAGUAUUUUCAAA", "pre-steady-state target cleavage rate": "0.0397 ± 0.011"}, {"sequence": "UCCUGGAUGUGCUUGCAUAGUAUAUAGUAA", "pre-steady-state target cleavage rate": "0.0253 ± 0.0079"}, {"sequence": "UCCUGGAUGAGGUUGCAUAGAAUUUAGUUA", "pre-steady-state target cleavage rate": "0.00935 ± 0.0046"}, {"sequence": "UCCUGGAUGUCGAUGCAUAGUAUUUAGGUA", "pre-steady-state target cleavage rate": "0.0275 ± 0.011"}, {"sequence": "UCCUGGAACAGCUUGCUAUGUAUUUAGAAA", "pre-steady-state target cleavage rate": "0.00873 ± 0.0046"}, {"sequence": "UCCUGGAUCUCGUUGCAUAGUAUUUAGAAA", "pre-steady-state target cleavage rate": "0.141 ± 0.024"}, {"sequence": "UCCUGGUACAGCUUGGAUAGAAUUUAGUUA", "pre-steady-state target cleavage rate": "0.0709 ± 0.025"}]}]}
